Holding throughout (test): DAPPL (digital affinity profiling via proximity ligation, sequencing); 10 mM Tris-HCl pH 7.5, 50 mM NaCl, 1 mM DTT, 4% glycerol, room temperature, 30 min; GST-TFs on glutathione beads, 16-mer random dsDNA library, 0.1% formaldehyde crosslink after washing; high values mean tight binding
Conditions in all cases: protein: recombinant; tags: N-terminal GST; dsDNA, one strand shown

One assay has as its target T1, ELK4 (Homo sapiens, UniProt P28324-2 1-405).
T1 sequence: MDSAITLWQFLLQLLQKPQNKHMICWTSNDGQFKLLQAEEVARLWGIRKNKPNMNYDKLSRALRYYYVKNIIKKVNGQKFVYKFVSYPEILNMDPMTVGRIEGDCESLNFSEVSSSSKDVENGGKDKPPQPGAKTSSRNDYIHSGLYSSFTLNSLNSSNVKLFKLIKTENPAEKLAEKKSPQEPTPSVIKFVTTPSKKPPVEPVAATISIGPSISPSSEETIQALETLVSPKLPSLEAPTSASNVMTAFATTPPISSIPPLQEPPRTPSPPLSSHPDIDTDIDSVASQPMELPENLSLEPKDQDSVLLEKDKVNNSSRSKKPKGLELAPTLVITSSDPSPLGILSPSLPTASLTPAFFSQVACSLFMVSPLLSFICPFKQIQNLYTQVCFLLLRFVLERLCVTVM
The essentials: (§1)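 Sequencing on an Illumina NextSeq500 followed washing, crosslinking with 0.1% formaldehyde, proximity ligation (BsaI/T4 ligase, 1 h, 37 °C) and PCR amplification of pools that had been incubated for 30 min at room temperature with 200 nmole of a random double-stranded 16-mer DNA library in Tris/NaCl/DTT/glycerol buffer. Each pool held DNA-barcoded human transcription factors, expressed in yeast as GST fusions and captured on glutathione beads, plus a tag-only sample. Binding signal is a hexamer's read frequency for a factor divided by its frequency in the tag-only sample.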

For another assay, the target named is T2, ELF3 (Homo sapiens, UniProt P78545 1-371).
T2 sequence: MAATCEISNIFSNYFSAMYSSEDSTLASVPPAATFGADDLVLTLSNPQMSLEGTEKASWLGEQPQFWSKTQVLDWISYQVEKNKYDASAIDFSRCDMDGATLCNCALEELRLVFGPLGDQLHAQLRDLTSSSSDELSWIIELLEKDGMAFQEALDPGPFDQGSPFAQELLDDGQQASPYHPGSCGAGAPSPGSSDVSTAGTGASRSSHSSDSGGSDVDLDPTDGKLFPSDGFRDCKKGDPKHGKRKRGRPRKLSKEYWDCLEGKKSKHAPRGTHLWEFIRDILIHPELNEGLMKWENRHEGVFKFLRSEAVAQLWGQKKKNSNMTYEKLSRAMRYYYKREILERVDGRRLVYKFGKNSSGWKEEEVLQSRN
The essentials:
as §1

Another assay addresses ETV1 (Homo sapiens, UniProt P50549 1-477). An outline of the steps:
as §1

The target in another assay is T3, ERF (Homo sapiens, UniProt P50548 1-548).
T3 sequence: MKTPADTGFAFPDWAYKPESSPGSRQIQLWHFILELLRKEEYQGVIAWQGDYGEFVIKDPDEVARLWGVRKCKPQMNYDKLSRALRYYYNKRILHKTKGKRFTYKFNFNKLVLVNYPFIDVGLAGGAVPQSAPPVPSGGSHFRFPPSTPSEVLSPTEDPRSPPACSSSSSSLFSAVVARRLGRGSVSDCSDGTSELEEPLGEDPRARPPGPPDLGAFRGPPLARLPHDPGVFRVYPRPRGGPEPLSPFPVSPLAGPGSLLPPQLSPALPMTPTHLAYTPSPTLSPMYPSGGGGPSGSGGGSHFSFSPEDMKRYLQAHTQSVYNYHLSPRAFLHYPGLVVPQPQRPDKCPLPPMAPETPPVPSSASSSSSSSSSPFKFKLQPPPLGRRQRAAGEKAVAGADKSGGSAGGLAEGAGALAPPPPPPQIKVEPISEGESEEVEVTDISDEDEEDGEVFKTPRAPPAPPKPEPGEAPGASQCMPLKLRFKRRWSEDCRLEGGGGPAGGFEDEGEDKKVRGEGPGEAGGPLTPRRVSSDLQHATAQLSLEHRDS
The essentials: as §1

In another assay the target is T4, ETV3L (Homo sapiens, UniProt Q6ZN32 1-361).
T4 sequence: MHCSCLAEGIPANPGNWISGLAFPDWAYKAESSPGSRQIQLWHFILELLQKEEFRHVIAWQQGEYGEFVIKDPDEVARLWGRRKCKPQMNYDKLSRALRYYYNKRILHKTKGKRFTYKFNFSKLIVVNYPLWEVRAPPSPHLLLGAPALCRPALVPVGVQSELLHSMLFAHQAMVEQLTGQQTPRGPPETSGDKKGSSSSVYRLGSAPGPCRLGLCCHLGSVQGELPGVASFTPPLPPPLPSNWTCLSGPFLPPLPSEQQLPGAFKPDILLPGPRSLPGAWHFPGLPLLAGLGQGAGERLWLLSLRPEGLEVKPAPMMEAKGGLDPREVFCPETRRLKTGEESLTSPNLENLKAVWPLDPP
An outline of the steps: as §1

The target in a further assay is T5, ETS2 (Homo sapiens, UniProt P15036 1-469).
T5 sequence: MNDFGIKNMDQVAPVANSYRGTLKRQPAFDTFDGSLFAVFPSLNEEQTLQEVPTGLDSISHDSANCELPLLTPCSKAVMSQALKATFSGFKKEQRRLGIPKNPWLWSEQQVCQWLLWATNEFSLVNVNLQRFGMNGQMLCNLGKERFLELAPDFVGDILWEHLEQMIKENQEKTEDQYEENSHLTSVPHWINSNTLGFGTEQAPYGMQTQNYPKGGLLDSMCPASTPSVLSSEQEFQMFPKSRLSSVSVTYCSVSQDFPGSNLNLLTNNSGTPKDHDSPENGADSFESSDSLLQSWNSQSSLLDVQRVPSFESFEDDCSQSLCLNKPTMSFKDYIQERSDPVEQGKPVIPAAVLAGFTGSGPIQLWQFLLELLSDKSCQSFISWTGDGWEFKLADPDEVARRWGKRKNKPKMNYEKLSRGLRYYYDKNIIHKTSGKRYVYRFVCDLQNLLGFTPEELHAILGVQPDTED
The essentials:
as §1

The next assay concerns the target T6, SPDEF (Homo sapiens, UniProt O95238 1-335).
T6 sequence: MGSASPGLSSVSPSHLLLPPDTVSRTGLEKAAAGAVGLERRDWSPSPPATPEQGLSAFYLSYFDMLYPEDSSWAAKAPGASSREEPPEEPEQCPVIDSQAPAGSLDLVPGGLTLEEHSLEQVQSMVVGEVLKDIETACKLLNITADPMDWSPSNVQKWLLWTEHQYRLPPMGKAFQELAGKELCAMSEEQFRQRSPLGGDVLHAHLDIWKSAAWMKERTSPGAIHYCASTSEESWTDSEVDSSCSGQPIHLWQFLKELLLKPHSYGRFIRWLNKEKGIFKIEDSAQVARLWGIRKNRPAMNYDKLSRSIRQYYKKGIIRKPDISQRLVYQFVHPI
An outline of the steps: as §1

For a further assay, the target named is T7, ETV7 (Homo sapiens, UniProt Q9Y603 1-341).
T7 sequence: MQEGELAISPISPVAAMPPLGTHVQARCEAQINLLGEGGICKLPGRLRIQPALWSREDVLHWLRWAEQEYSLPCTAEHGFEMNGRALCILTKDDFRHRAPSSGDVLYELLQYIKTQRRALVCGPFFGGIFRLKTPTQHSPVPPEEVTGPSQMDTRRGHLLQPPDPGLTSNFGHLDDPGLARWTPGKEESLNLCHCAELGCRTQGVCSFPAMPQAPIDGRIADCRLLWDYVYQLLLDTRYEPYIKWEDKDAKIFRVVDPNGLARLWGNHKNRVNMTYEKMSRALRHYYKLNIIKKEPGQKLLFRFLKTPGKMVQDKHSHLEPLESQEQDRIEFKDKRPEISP
An outline of the steps:
as §1

The next assay deals with T8, ETV3 (Homo sapiens, UniProt P41162-2 1-143).
T8 sequence: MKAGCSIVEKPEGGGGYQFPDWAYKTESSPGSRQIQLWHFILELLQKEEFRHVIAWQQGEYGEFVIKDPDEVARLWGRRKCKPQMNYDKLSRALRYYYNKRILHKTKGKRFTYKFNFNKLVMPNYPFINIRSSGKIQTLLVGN
An outline of the steps:
as §1

The next assay has as its target ETV6 (Homo sapiens, UniProt P41212 1-452). The essentials: as §1

Chain of ETV6 (P41212 whole entry): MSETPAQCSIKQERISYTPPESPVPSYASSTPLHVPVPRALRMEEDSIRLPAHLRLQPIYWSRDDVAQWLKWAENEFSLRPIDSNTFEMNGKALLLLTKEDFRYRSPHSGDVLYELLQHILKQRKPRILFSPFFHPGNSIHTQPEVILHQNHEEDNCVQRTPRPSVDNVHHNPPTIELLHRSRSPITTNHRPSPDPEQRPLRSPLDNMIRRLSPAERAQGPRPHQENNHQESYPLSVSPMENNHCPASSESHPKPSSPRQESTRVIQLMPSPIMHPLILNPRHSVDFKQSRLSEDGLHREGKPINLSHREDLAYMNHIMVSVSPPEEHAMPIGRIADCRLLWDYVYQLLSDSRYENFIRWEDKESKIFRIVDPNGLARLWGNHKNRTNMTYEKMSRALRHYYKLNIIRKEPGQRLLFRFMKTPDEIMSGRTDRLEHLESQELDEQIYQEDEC
Chain of ETV1 (P50549 whole entry): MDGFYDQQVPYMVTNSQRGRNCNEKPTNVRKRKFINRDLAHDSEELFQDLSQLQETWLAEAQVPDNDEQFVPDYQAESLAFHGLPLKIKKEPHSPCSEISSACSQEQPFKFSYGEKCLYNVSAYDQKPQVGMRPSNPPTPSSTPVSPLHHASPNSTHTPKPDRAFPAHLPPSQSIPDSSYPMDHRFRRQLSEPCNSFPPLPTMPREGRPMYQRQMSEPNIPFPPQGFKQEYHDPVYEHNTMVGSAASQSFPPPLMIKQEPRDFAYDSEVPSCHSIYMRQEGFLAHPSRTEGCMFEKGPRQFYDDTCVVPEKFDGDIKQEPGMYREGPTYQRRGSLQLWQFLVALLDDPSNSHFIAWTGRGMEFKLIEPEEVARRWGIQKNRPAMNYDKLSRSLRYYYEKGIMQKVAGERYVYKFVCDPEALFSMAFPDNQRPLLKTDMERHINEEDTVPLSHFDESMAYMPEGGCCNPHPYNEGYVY

GCTGGT: the binding signal was 1.45 fold enrichment (6-mer frequency, TF over GST control) with ELK4; 1.16 fold enrichment (6-mer frequency, TF over GST control) in the assay with ELF3; 1.02 fold enrichment (6-mer frequency, TF over GST control) in the assay with ETV1; 1.14 fold enrichment (6-mer frequency, TF over GST control) with ERF; 1.19 fold enrichment (6-mer frequency, TF over GST control) in the assay with ETV3L; 1.17 fold enrichment (6-mer frequency, TF over GST control) with ETS2. For the same sequence, the binding signal with SPDEF was 1.2 fold enrichment (6-mer frequency, TF over GST control); with ETV7, 1.17 fold enrichment (6-mer frequency, TF over GST control); with ETV3, 1.29 fold enrichment (6-mer frequency, TF over GST control); in the assay with ETV6 it was 1.13 fold enrichment (6-mer frequency, TF over GST control).

For the origin of these results see publication PMC7862700, “An all-to-all approach to the identification of sequence-specific readers for epigenetic DNA modifications on cytosine”.
